TDP1 cell noCPT: qHTS for Inhibitors of human tyrosyl-DNA phosphodiesterase 1 (TDP1): qHTS in cells in absence of CPT | DT40 Tdp1-/- hTDP1 cells, no CPT, ATP luminescence, 48 h | AID 686978, 2013 | hit rate 15% among 420,000 | Potency, µM (doses to about 46.2 µM), hits mostly inhibitors; further: nearly all actives have a fitted effect of over 55% in size
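Seeded 400 DT40-hTDP1 cells/well (vehicle DMSO, no 20 nM CPT); pinned compounds; ≥48 hr at 37 °C; CellTiter-Glo luminescence as viability measure.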
HT1080NT lethal: kills 2HG-producing HT-1080-NT fibrosarcoma cells | HT-1080-NT fibrosarcoma viability, CellTiter-Glo ATP luminescence, 48 h | Potency, µM (top dose mostly 46.1 µM), actives largely listed as cytotoxic | hit rate 1.6% among 360,000 | AID 686970;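 further: NT is the 2HG producing partner of a matched IDH1 knockdown line; nearly all actives have a fitted effect of over 55% in size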
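HT-1080-NT; 750 cells/well; 5% FBS RPMI; 48 h compound, 37 degrees C; CellTiter-Glo luminescence; curve fitting and curve-class assignment.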
12-LOX inh: ALOX12 (human) lipoxygenase inhibition. hit rate 1.1% among 580,000. purified 12hLO, xylenol orange hydroperoxide absorbance. AID 1671190. P18054. Potency, µM (series often up to 108 µM), most hits filed as inhibitors
Target sequence (P18054 whole entry, looked up): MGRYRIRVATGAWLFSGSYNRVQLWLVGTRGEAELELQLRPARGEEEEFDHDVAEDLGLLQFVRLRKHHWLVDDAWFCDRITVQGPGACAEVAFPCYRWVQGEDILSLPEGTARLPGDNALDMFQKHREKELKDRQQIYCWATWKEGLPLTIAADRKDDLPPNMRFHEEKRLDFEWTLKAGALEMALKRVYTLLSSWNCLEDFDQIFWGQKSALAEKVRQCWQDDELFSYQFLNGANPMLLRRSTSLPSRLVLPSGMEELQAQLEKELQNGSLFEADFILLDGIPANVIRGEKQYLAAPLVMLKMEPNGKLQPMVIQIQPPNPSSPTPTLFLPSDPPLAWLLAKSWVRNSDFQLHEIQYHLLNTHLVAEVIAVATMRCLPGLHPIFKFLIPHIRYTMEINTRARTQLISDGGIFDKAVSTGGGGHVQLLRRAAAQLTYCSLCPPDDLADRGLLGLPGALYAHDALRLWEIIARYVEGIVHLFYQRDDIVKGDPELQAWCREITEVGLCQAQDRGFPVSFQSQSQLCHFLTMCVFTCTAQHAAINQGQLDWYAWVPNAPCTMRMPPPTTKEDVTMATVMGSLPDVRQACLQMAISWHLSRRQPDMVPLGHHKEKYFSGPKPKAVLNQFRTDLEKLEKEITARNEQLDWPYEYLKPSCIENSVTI
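Purified human 12hLO (150 nM final) in 25 mM Hepes, 0.01% Triton X-100, pH 7.0 was preincubated 15 min at room temperature with compound. Then 40 uM arachidonic acid was added, 30 min. Hydroperoxide was read by Fe-XO absorbance ratio 573/405 nm.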
HT1080 IDH1KD tx: HT-1080 IDH1 knockdown cell toxicity (counter line); hit rate 2% among 360,000; Potency, µM (highest dose often 46.1 µM), hits mostly cytotoxic; HT-1080 IDH1 knockdown viability, ATP luminescence, 48 h
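In this qHTS, HT-1080 cells depleted of IDH1 are exposed for 48 h at 37 °C to compound titrations. Toxicity is scored from CellTiter-Glo luminescence, with DMSO as full viability and medium alone as none.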
IL1B secr inh: inflammasome signaling inhibition, IL-1 beta readout; THP-1 LPS/ATP IL-1B secretion, AlphaLISA, 16 h; stronger effect = lower value; activity change, % at 57.5 µM; hit rate 4.7% among 360,000; in the data active means activity change below about -50%; inconclusive means mostly about -30% to -49%
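THP-1 cells pretreated 1 hr with compounds (up to 57.5 uM final), then stimulated with LPS (250 ng/mL final) plus ATP (1.25 mM final); secreted IL-1B measured by AlphaLISA after 16 hr, decreased signal indicating inhibition.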
DT40 TDP1 CPT: DT40-hTDP1 cell growth loss with CPT; chicken DT40 Tdp1-/-;hTDP1 cells + 20 nM CPT, ATP luminescence, 48 h; Potency, µM (series often up to 46.2 µM), actives largely listed as inhibitors; AID 686979; hit rate 12% among 420,000; further: nearly all actives have a fitted effect of over 55% in size
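Cell growth measured by CellTiter-Glo luminescence after a minimum 48 h, 37 C compound exposure with 20 nM CPT in Tdp1-knockout DT40 cells stably expressing hTDP1, seeded 400/well; qHTS titration format.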
Each line names hits and unclear results; the compound was inactive in the other large screens. Shown is part of a subset that was picked to be rich in hits. Unless noted, the call rests on the fitted dose curve; in most records, active means well fitted curve in the direction sought with a large enough effect; inconclusive means small, poorly fitted or top-dose-only effect, or another doubt; inactive means no such curve, though single readings can be large; an effect the other way counts as inactive or inconclusive.

Cn1cc(C(=O)N/N=C/c2ccc(Br)c([N+](=O)[O-])c2)c2ccccc21	TDP1 cell noCPT inconclusive, DT40 TDP1 CPT inconclusive (no result: IL1B secr inh)
CCOC(=O)N1CCN(C(=O)c2ccccc2NC(=O)COc2ccccc2)CC1	TDP1 cell noCPT 16µM, DT40 TDP1 CPT inconclusive
COC(=O)Cn1c(=NC(=O)c2cc(-c3cccs3)nc3ccccc23)sc2cc(S(N)(=O)=O)ccc21	TDP1 cell noCPT 9.2µM, HT1080 IDH1KD tx inconclusive, DT40 TDP1 CPT inconclusive
CC(=O)c1c(C(C)=O)c(C)n(Cc2ccc(Cl)cc2)c1C	TDP1 cell noCPT 18µM, HT1080 IDH1KD tx inconclusive, DT40 TDP1 CPT 16µM
Cc1cccc(CCN2C(Nc3ccccc3)=NC[C@@H]2CC(C)C)c1	TDP1 cell noCPT 20.6µM, HT1080NT lethal inconclusive, IL1B secr inh -54.5, DT40 TDP1 CPT 18.4µM
Cc1cccc(C)c1OCC(=O)N/N=C/c1ccc2c(c1)OCO2	TDP1 cell noCPT 3.7µM, HT1080NT lethal 15µM, HT1080 IDH1KD tx inconclusive, DT40 TDP1 CPT 2.9µM
CC1(C)CC(=O)C2=C(C1)OC(N)=C(C#N)C2c1ccc(C#N)cc1 (stereo unspecified)	none (no result: TDP1 cell noCPT, HT1080NT lethal, HT1080 IDH1KD tx, IL1B secr inh, DT40 TDP1 CPT)
COc1cccc(C2Cn3nnc(-c4nc(-c5ccc(SC)cc5)no4)c3CO2)c1 (stereo unspecified)	none (no result: TDP1 cell noCPT, HT1080NT lethal, HT1080 IDH1KD tx, IL1B secr inh, DT40 TDP1 CPT)
Cc1ccccc1COC(=O)CSc1cnc2ccccc2n1	none (no result: TDP1 cell noCPT, HT1080NT lethal, HT1080 IDH1KD tx, IL1B secr inh, DT40 TDP1 CPT)
Cc1cccc(C)c1-n1c(C)cc(/C=N/NC(N)=S)c1C	TDP1 cell noCPT 8.2µM, HT1080NT lethal inconclusive, HT1080 IDH1KD tx inconclusive, DT40 TDP1 CPT 7.31µM
COc1ccc(C=C2SC(=S)NC2=O)cc1	TDP1 cell noCPT 18µM, DT40 TDP1 CPT inconclusive
CCc1cc2c(=O)c(-c3nc4ccccc4n3C)c(C(C)C)oc2c(CN2CCN(C)CC2)c1O	TDP1 cell noCPT 12µM, DT40 TDP1 CPT 7.3µM
O=C(Oc1ccc(Cl)cc1)C1CCCC(C(=O)Oc2ccc(Cl)cc2)C1 (stereo unspecified)	none (no result: TDP1 cell noCPT, HT1080NT lethal, HT1080 IDH1KD tx, IL1B secr inh, DT40 TDP1 CPT)
CCOc1ccc(OCC)c(S(=O)(=O)NC2CC(C)(C)NC(C)(C)C2)c1	IL1B secr inh -59
C=CCOc1ccc(/C=N/Nc2ccccn2)cc1OC	TDP1 cell noCPT 26µM
COc1cc(-c2onc(C)c2C(=O)NCCCOC(C)C)cc(OC)c1OC	none (no result: TDP1 cell noCPT, HT1080NT lethal, HT1080 IDH1KD tx, IL1B secr inh, DT40 TDP1 CPT)
COCCNC(=O)C(C)[C@@H]1CC[C@@]2(C)CC[C@H](NC(=O)c3cnccn3)[C@@H](C)[C@@H]2[C@H]1O (stereo partly specified)	none (no result: TDP1 cell noCPT, HT1080NT lethal, HT1080 IDH1KD tx, IL1B secr inh, DT40 TDP1 CPT)
CCOC(=O)N1CCN(C(=O)c2ccccc2NC(C)=O)CC1	none
CC1=C(C(=O)OC(C)(C)C)C(c2cccc3ccccc23)NC(=S)N1 (stereo unspecified)	none (no result: TDP1 cell noCPT, HT1080NT lethal, HT1080 IDH1KD tx, IL1B secr inh, DT40 TDP1 CPT)
COc1cccc(NC(=O)CCN2CCN(c3ccccc3)CC2)c1	TDP1 cell noCPT 10µM, DT40 TDP1 CPT inconclusive (no result: HT1080NT lethal, HT1080 IDH1KD tx, IL1B secr inh)
COc1cccc(CN2C[C@@H]3C(=O)N(CCN4CCc5ccccc5C4)C(=O)[C@@H]3C2)c1OC	none (no result: TDP1 cell noCPT, HT1080NT lethal, HT1080 IDH1KD tx, IL1B secr inh, DT40 TDP1 CPT)
Cc1ccc(C(=O)CC2(O)C(=O)N(CN3CCOCC3)c3ccccc32)s1 (stereo unspecified)	none (no result: TDP1 cell noCPT, HT1080NT lethal, HT1080 IDH1KD tx, IL1B secr inh, DT40 TDP1 CPT)
COc1ccccc1-c1c(C)oc2c(CN3CCN(CCO)CC3)c(O)ccc2c1=O	none
CCC1CN(C(=O)Nc2cccc(OC)c2)c2ccccc2O1 (stereo unspecified)	TDP1 cell noCPT 23µM, DT40 TDP1 CPT inconclusive (no result: HT1080NT lethal, HT1080 IDH1KD tx, IL1B secr inh)
Cc1ccc([N+](=O)[O-])cc1-c1ccc(/C=C(\C#N)c2[nH]nc(N)c2C#N)o1	TDP1 cell noCPT 13µM, HT1080NT lethal inconclusive, HT1080 IDH1KD tx 16µM, IL1B secr inh inconclusive, DT40 TDP1 CPT inconclusive
CCCCCC(=O)N1C[C@@H](n2cc(-c3ccc(F)cc3)nn2)[C@H](O)C[C@@H]1c1ccc(Cl)cc1	TDP1 cell noCPT 11.6µM, HT1080NT lethal inconclusive, HT1080 IDH1KD tx 16.4µM, IL1B secr inh -55.9, DT40 TDP1 CPT 14.6µM
CCOC(=O)N1CCN(C/C(Cl)=C/c2ccccc2)CC1	12-LOX inh 2.2µM
COc1ccc(/C=C(/NC(=O)c2ccco2)C(N)=O)cc1	none (no result: TDP1 cell noCPT, HT1080NT lethal, HT1080 IDH1KD tx, IL1B secr inh, DT40 TDP1 CPT)
CCCCCC(=O)N1C[C@H](n2cc(-c3ccc(F)cc3)nn2)[C@@H](O)C[C@@H]1c1ccc(OC)cc1	none

Source: PubChem BioAssay (National Center for Advancing Translational Sciences (NCATS))
